This passage reports inhibition results from PubChem BioAssay AID2599 (Sanford-Burnham Center for Chemical Genomics, 2010).

Structures are written as SMILES. The whole screen tested about 330,000 compounds, of which about 5,800 (1.8%) were called active. The sample holds actives, similar compounds and a random draw of the others, so the mix is not that of the screen.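 The calls were made as follows: active = inhibition above about 50% at the single tested dose (limit read from the data); inactive = the rest.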

Sequence of Sentrin-specific protease 6 (Homo sapiens) (Q9GZR1 628-1112 limits assumed): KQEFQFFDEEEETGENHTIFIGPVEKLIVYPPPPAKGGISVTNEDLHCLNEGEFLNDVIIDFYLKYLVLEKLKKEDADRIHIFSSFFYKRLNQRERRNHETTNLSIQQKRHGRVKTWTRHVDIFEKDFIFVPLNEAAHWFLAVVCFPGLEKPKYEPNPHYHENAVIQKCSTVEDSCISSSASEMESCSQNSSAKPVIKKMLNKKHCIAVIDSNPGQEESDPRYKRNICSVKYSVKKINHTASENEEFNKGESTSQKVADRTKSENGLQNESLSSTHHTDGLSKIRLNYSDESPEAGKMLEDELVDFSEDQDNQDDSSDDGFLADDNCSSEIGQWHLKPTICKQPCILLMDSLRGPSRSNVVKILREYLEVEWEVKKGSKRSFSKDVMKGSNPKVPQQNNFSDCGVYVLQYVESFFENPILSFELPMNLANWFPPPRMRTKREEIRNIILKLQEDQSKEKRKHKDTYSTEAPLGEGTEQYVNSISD

The assay addresses Sentrin-specific protease 6 (Homo sapiens) (UniProt Q9GZR1). Description: inhibition of human SENP6 catalytic domain – biochemical, luminescence, uHTS, primary screen (AID 2599).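 Also: plate controls were DMSO wells with enzyme for no effect and DMSO wells lacking enzyme for full effect.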 The conditions noted are these: Recombinant SENP6 catalytic domain, aminoluciferin luminescence; at 10 µM; active compounds read high.
`COc1cc(/C=C2\Oc3ccc(C#Cc4ccc(O)cc4)cc3C2=O)cc(OC)c1`: the inhibition – broadly, the drop in the measured response relative to a control, in per cent – is -11.5% (inactive).
In the case of `c1ccc(-n2nc3ccccc3n2)cc1` it was -28.4% (inactive); in that of `COC(=O)Cc1ccc(N(Cc2ccccc2F)S(=O)(=O)c2ccc(Br)cc2)cc1`, -6.45% (inactive).
In the case of `Cc1ccc(N/C=C/C(=O)c2ccccc2)cc1C` it was 95.8% (active).
`CCCCC(c1nnnn1CS(=O)(=O)c1ccc(C)cc1)N1CCC(C(N)=O)CC1` (configuration not stated): the inhibition was -48.9% (inactive).
In the case of `CNC(=O)c1cc2c(ccc3ccccc32)oc1=N` it was 6.2% (inactive); in that of `Cc1cccc(Nc2nc(-c3ccccc3)cs2)n1`, 93.1% (active).
Regarding `Nn1c(Cc2cccc3ccccc23)nnc1SCC(=O)N1CC(=O)Nc2ccccc21`, the inhibition was -14.3% (inactive).
As to `N#CCCN(C(=O)COC(=O)c1ccc2c(c1)OCCO2)c1ccccc1`, the inhibition is 6.71% (inactive).
The same measure for `CC(C)C(=O)Nc1nnc(Sc2ccc(N(C)C)cc2)s1`: -0.866% (inactive); for `C=CCn1c(-c2ccc(Cl)cc2)ccc(C#N)c1=O`: 4.58% (inactive); for `O=c1[nH]c(CCl)nc2cc(-c3ccc(Cl)cc3)sc12`: 94.6% (active).
In the case of `CC[N+](C)(CC)CCC[n+]1c(-c2ccccc2)c2cc(N)ccc2c2ccc(N)cc21`, the inhibition was 89.2% (active).
Regarding `Cc1cc2oc3ccc(NCCC4CCCN4C)cc3c(=O)c2cc1C` (configuration not stated), the inhibition was 2.23% (inactive).
In the case of `CC[C@]1(c2ccccc2OC)C(=O)N(C(=O)OC)N1C(=O)OC` it was 0.734% (inactive); in that of `Nc1ccc(N=Nc2ccccc2Cl)c(N)n1`, 81.2% (active).
The same measure for `COCc1nnc(NC(=O)c2ccc3c(c2)OCO3)s1`: 13.6% (inactive); for `Cc1cc(=O)[nH]c(N/N=C/c2ccc3c(c2)OCCO3)n1`: -9.26% (inactive).
For `Cc1ccc(Nc2ncnc3c2cnn3C)c(C)c1`, the inhibition is 14.7% (inactive).
The same measure for `O=C(Nc1nnc(C2CC2)s1)c1cc(Cl)sc1Cl`: 4.15% (inactive); for `O=C(Cc1ccc(Cl)cc1)NCc1nc(-c2ccccc2)no1`: -9.63% (inactive).
In the case of `Oc1ccc(Br)cc1C=Nc1ccc2[nH]ncc2c1` it was 55.4% (active).
On to `CN(CC(=O)Nc1ccc(Cl)cc1)C(=O)c1ccc(COc2ccccc2)cc1`, for which the inhibition is 18.3% (inactive).
With `Cc1c(Cl)cccc1NC(=O)CC1SC(=NCC2CCCO2)NC1=O` (configuration not stated), the inhibition was -0.542% (inactive).
The same measure for `O=c1[nH]n(-c2ccc([N+](=O)[O-])cc2)c(=O)c2ccccc12`: -18.2% (inactive); for `CSc1ccc(/C=N\NC(=O)CC(=O)NC(C)C)cc1`: -5.21% (inactive).
Regarding `Cn1cc(CN2CCCC(CO)C2)c(-c2ccc(Oc3ccccc3)cc2)n1` (configuration not stated), the inhibition is -24.4% (inactive).
The same measure for `N=c1c2c3c(sc2ncn1CCCN1CCOCC1)CCCCC3`: 3.22% (inactive); for `CN(Cc1ccccc1)C(=O)C1CCCN(c2ncnc3c2nc2n3CCCCC2)C1` (configuration not stated): -17.3% (inactive).
In the case of `CCC(CO)Oc1cc(NC(=O)c2cccc3ccccc23)c2ncn(C(C)C)c2c1` (configuration not stated) it was -4.87% (inactive); in that of `Clc1ccc(-c2cc(-c3ccccn3)on2)c(Cl)c1`, 95.1% (active); in that of `C=CCN(c1ccc(C(=O)Nc2cc(C)cc(C)c2)cc1)S(C)(=O)=O`, 7.58% (inactive).
In the case of `COc1ccc(/C=C2\SC(=O)N(CCC(=O)NC3CCS(=O)(=O)C3)C2=O)cc1` (configuration not stated) it was 12.7% (inactive); in that of `CCn1c(NC(=O)c2nn(C)cc2Br)nc2ccccc21`, -7.2% (inactive).
Take `COc1cccc2sc(Nc3nc(C)c(C(C)=O)s3)nc12`: the inhibition was 87.8% (active).
Turning to `O=C(c1cnccn1)N1CCN(S(=O)(=O)c2cccc(Cl)c2)CC1`, the inhibition was -6.78% (inactive).
In the case of `COC1=C(N2CCOCC2)C(=O)c2ccccc2C1=O`, the inhibition is 44.9% (inactive).
In the case of `CCCn1nc(C(=O)OCc2nc(N)nc(Nc3ccccc3C)n2)c2ccccc2c1=O`, the inhibition is -0.795% (inactive).
`CC(C)CCNC(=O)Cn1c(=O)oc2cc(S(=O)(=O)N3CC(C)CC(C)C3)ccc21` (configuration not stated): the inhibition is 2.44% (inactive).
The same measure for `COc1ccc(CCNC(=O)COC(=O)Cc2ccccc2F)cc1`: 0.819% (inactive); for `O=C(CSC(=S)N1CCOCC1)c1ccccc1`: 60.8% (active).
The same measure for `O=C(Nc1nnc(CCOCCOCCc2nnc(NC(=O)c3ccco3)s2)s1)c1ccco1`: 14.7% (inactive).
The same measure for `O=C(COC(=O)Cn1[nH]c(=O)c2ccccc2c1=O)Nc1ncc(Cl)cc1Cl`: -4.87% (inactive); for `O=C(COC(=O)c1ccccc1Cl)NC1CCCCCCC1`: -12.9% (inactive).
With `CCn1nnnc1SCC(=O)c1ccc(C)cc1C`, the inhibition was 16% (inactive).
In the case of `CCn1cc(C(=O)OCC(=O)Nc2cccc(C)c2)c(=O)c2ccc(C)nc21` it was -16.3% (inactive); in that of `COc1ccc(C(C)=O)cc1COC(=O)Cn1cnc2ccccc2c1=O`, -0.874% (inactive).
The same measure for `CC(C)n1cnc2c(NCc3ccccc3)cc(OCC3CCN(C)CC3)cc21`: 77.9% (active); for `CCOC(=O)CSC1=N/C(=C/c2ccc(-n3cncn3)cc2)C(=O)N1C(C)=O`: 4.91% (inactive); for `Cn1c(-c2ccc(C(=O)c3ccccc3)s2)nc2ccccc21`: 68.7% (active).
In the case of `CCOc1ccc(NC(=S)NC(=O)/C=C/c2ccc(OC)cc2)c([N+](=O)[O-])c1` it was -2.86% (inactive); in that of `O=C(CCc1n[nH]c(=O)[nH]c1=O)N/N=C/c1ccc(Br)o1`, -16.6% (inactive); in that of `O=C(Nc1ccccc1)c1cc2ccccc2[nH]1`, 86.2% (active).
Turning to `CC(=O)Nc1ccc(S(=O)(=O)NNC(=O)CCc2ccccc2)cc1`, the inhibition was -9.47% (inactive).
For `N=c1oc2ccccc2cc1C(=O)N/N=C/c1ccccc1`, the inhibition was 89.2% (active).
The same measure for `CCn1c(=O)cc(SCC(=O)NCCC2=CCCCC2)c2ccccc21`: -1.94% (inactive); for `Cc1cc2c(=O)n(C)c(SCC(=O)c3cc4ccccc4o3)nc2s1`: 15.6% (inactive).
For the compound `Oc1ccc(N=Cc2sc3ccccc3c2Cl)cc1`, the inhibition is 65.7% (active).
In the case of `CC(=O)Nc1ccc(S(=O)(=O)Nc2nc3n(n2)C(c2ccccc2)CC(=O)N3)cc1` (configuration not stated) it was -18.6% (inactive).
Turning to `CCCc1nc(N2CCN(C)CC2)c2sc(=S)n(-c3ccccc3)c2n1`, the inhibition is 8.07% (inactive).
The same measure for `CNC(=S)N1N=C(c2ccccc2)CC1c1ccc(Br)cc1` (configuration not stated): -4.9% (inactive).
Regarding `Cc1ccc(F)c(NC(=O)CCc2ccccc2)c1`, the inhibition was 51.3% (active).
In the case of `O=C(CN1CCN(c2ccccc2F)CC1)c1ccc2c(c1)OCO2` it was -2.86% (inactive); in that of `Cc1cc(NC(=O)COc2ccccc2C#N)no1`, 4.16% (inactive); in that of `N=c1c2c3c(sc2ncn1N)CCCCC3`, -21.7% (inactive).
The same measure for `CC(=O)Nc1nc(N(C)C)nc(N(C)C)n1`: -13.9% (inactive); for `Cc1cc(C)nc(NC(=O)c2cccc([N+](=O)[O-])c2)c1`: -34.1% (inactive); for `Nc1ncc(-c2cc3ccccc3oc2=O)s1`: 92.4% (active).
In the case of `O=C(Nc1ccc(N2CCOCC2)cc1)c1cccc(S(=O)(=O)N2CCOCC2)c1` it was -0.135% (inactive); in that of `O=C(O)c1ccc(/C=N/Nc2nc(N3CCCCC3)nc(N3CCCCC3)n2)cc1`, -7.28% (inactive).
For `Cc1[nH][nH]c(=O)c1C(c1ccc(-c2ccc(Cl)cc2)o1)c1c(C)[nH][nH]c1=O`, the inhibition is 53.1% (active).
`CN1CCN(C(=O)/C(=C\c2cccs2)NC(=O)c2cccs2)CC1`: the inhibition is -14.6% (inactive).
In the case of `Brc1ccc(C2CC(c3ccccc3)=Nc3ccccc3N2)cc1` (configuration not stated) it was 81.3% (active); in that of `Cc1[nH]c(C)c(S(=O)(=O)N2CCC(C)CC2)c1C(=O)N1CCCC1`, 0.187% (inactive).
The same measure for `CCOC(=O)C(C)n1cnc2sc(C)c(C)c2c1=O` (configuration not stated): -17.3% (inactive).
In the case of `COc1cc2ccccc2cc1C(=O)N1CCOCC1` it was 5.76% (inactive); in that of `COc1ccc(NC(=O)C2COc3ccccc3O2)cc1` (configuration not stated), 2.57% (inactive); in that of `Oc1ccc(C2Nc3cccc4cccc(c34)N2)cc1`, 15.2% (inactive).
On to `CCc1ccc(CN(C)C(=O)C2CCC(=O)N(Cc3cccc(OC)c3)C2)nc1` (configuration not stated), for which the inhibition was -7.64% (inactive).
In the case of `O=C(CSc1ccccn1)Nc1nc2c(ccc3ccccc32)s1` it was -10.2% (inactive).
In the case of `Cc1cccc(NS(=O)(=O)c2cccc(C(=O)NNC(=O)c3ccccc3O)c2)c1` it was 64.3% (active); in that of `CC1=NN(C(=O)CCc2ccccc2O)C(O)(C(F)(F)F)C1` (configuration not stated), 13.7% (inactive); in that of `O=C(CCNC(=O)c1ccccc1Cl)NCc1ccco1`, -14.5% (inactive).
In the case of `O=C(O)c1ccc(/C=C2\SC(=S)N(NC(=O)c3ccc(Br)cc3)C2=O)cc1` it was -7.64% (inactive).
As for `Cc1oc2cc(Br)c(O)c(Br)c2c1C(=O)c1ccccc1`, the inhibition was -11.8% (inactive).
The same measure for `O=S(=O)(c1cnccc1N1CCN(/N=C/c2ccc(Br)cc2)CC1)N1CCCCC1`: -13.3% (inactive); for `C/C=C/c1ccc(OCC(O)CN2CCCCCCC2)c(OC)c1` (configuration not stated): 1.7% (inactive).
The same measure for `CN1C/C(=C/c2cccs2)C(=O)/C(=C\c2cccs2)C1`: 8.32% (inactive); for `C/C(N)=C(\C#N)C(=O)NCCc1ccccn1`: -4.65% (inactive).
In the case of `CC(=O)Nc1ccccc1NC(=O)c1cc(C)cc(C)c1` it was 3.76% (inactive); in that of `Oc1ccc(Br)cc1/C=N/Nc1ccccn1`, 14.9% (inactive).
As for `c1ccc(-c2cc(-c3ccccc3)[nH]n2)cc1`, the inhibition was 59.9% (active).
As for `Cc1c(C(=O)Nc2ccccc2)sc2nc3n(c(=O)c12)CCCCC3`, the inhibition was -15.7% (inactive).
The same measure for `CCOc1ccc(C(=O)Nc2cccc(SC)c2)cc1`: 91.4% (active); for `Cc1ccc(F)c(NC(=O)CCOc2ccccc2C)c1`: 5.27% (inactive).
`COc1ccc(N2C(=O)C(O)C2c2ccc(C)cc2)cc1` (configuration not stated): the inhibition is -8.14% (inactive).
The same measure for `Cc1nn(C)c(C)c1NS(=O)(=O)c1ccc(OC(F)(F)F)cc1`: 5.85% (inactive).
